# Residue numbers refer to the chain shown, from its start. Whole data set: some 16,000 sequences, median “ka relative to ugcaugu” near 0.0091, cut for the highest 2% near 0.032. The list comes from a sample in which the highest values are over-represented; it also holds similar and randomly drawn sequences.
# T1: RBFOX1 RRM (Homo sapiens, UniProt Q9NWB1 109-208)
# T1 sequence: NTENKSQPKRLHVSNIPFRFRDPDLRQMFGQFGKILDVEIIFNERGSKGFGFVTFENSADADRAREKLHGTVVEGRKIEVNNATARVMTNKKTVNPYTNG
# B1: CAGCUCA (DNA:RNA)
# RNA: GGGAGACCGGAAUUCAGAUUGUCCCAGCUCAUUAAAUCCCGUCGUAGCCACCA
# DNA 1: CAATCTGAATTCCGGTCTCCC
# DNA 2: TGGTGGCTACGACGGGATT
# B2: GUAUCUG (DNA:RNA)
# RNA: GGGAGACCGGAAUUCAGAUUGUCCGUAUCUGUUAAAUCCCGUCGUAGCCACCA
# DNA 1: CAATCTGAATTCCGGTCTCCC
# DNA 2: TGGTGGCTACGACGGGATT
# B3: AAUGCCC (DNA:RNA)
# RNA: B1 RNA with C25A, G27U, C28G, U29C, A31C
# DNA 1: CAATCTGAATTCCGGTCTCCC
# DNA 2: TGGTGGCTACGACGGGATT
# B4: UGAACGA (DNA:RNA)
# RNA: B2 RNA with G25U, U26G, U28A, U30G, G31A
# DNA 1: CAATCTGAATTCCGGTCTCCC
# DNA 2: TGGTGGCTACGACGGGATT
# B5: CUAGAGG (DNA:RNA)
# RNA: B2 RNA with G25C, U28G, C29A, U30G
# DNA 1: CAATCTGAATTCCGGTCTCCC
# DNA 2: TGGTGGCTACGACGGGATT
# B6: UAGCGUU (DNA:RNA)
# RNA: B1 RNA with C25U, U29G, C30U, A31U
# DNA 1: CAATCTGAATTCCGGTCTCCC
# DNA 2: TGGTGGCTACGACGGGATT
# B7: UGACAAC (DNA:RNA)
# RNA: B1 RNA with C25U, A26G, G27A, U29A, C30A, A31C
# DNA 1: CAATCTGAATTCCGGTCTCCC
# DNA 2: TGGTGGCTACGACGGGATT
# B8: AACUUUA (DNA:RNA)
# RNA: B1 RNA with C25A, G27C, C28U, C30U
# DNA 1: CAATCTGAATTCCGGTCTCCC
# DNA 2: TGGTGGCTACGACGGGATT
# B9: GUCCUGU (DNA:RNA)
# RNA: B1 RNA with C25G, A26U, G27C, C30G, A31U
# DNA 1: CAATCTGAATTCCGGTCTCCC
# DNA 2: TGGTGGCTACGACGGGATT
# B10: UGUGGUG (DNA:RNA)
# RNA: B2 RNA with G25U, U26G, A27U, U28G, C29G
# DNA 1: CAATCTGAATTCCGGTCTCCC
# DNA 2: TGGTGGCTACGACGGGATT
# B11: UGUGUGG (DNA:RNA)
# RNA: B1 RNA with C25U, A26G, G27U, C28G, C30G, A31G
# DNA 1: CAATCTGAATTCCGGTCTCCC
# DNA 2: TGGTGGCTACGACGGGATT
# B12: UGCUGAG (DNA:RNA)
# RNA: B2 RNA with G25U, U26G, A27C, C29G, U30A
# DNA 1: CAATCTGAATTCCGGTCTCCC
# DNA 2: TGGTGGCTACGACGGGATT
# B13: UGAGGAG (DNA:RNA)
# RNA: B2 RNA with G25U, U26G, U28G, C29G, U30A
# DNA 1: CAATCTGAATTCCGGTCTCCC
# DNA 2: TGGTGGCTACGACGGGATT
# B14: UGAGUUG (DNA:RNA)
# RNA: B2 RNA with G25U, U26G, U28G, C29U
# DNA 1: CAATCTGAATTCCGGTCTCCC
# DNA 2: TGGTGGCTACGACGGGATT
# B15: UGUUCGU (DNA:RNA)
# RNA: B2 RNA with G25U, U26G, A27U, U30G, G31U
# DNA 1: CAATCTGAATTCCGGTCTCCC
# DNA 2: TGGTGGCTACGACGGGATT
# B16: UGGUGUG (DNA:RNA)
# RNA: B2 RNA with G25U, U26G, A27G, C29G
# DNA 1: CAATCTGAATTCCGGTCTCCC
# DNA 2: TGGTGGCTACGACGGGATT
# B17: UGUCCGU (DNA:RNA)
# RNA: B1 RNA with C25U, A26G, G27U, U29C, C30G, A31U
# DNA 1: CAATCTGAATTCCGGTCTCCC
# DNA 2: TGGTGGCTACGACGGGATT
# B18: GCUGUCG (DNA:RNA)
# RNA: B1 RNA with C25G, A26C, G27U, C28G, A31G
# DNA 1: CAATCTGAATTCCGGTCTCCC
# DNA 2: TGGTGGCTACGACGGGATT
# B19: GCUGCUG (DNA:RNA)
# RNA: B2 RNA with U26C, A27U, U28G
# DNA 1: CAATCTGAATTCCGGTCTCCC
# DNA 2: TGGTGGCTACGACGGGATT
# B20: GCUGUUG (DNA:RNA)
# RNA: B2 RNA with U26C, A27U, U28G, C29U
# DNA 1: CAATCTGAATTCCGGTCTCCC
# DNA 2: TGGTGGCTACGACGGGATT
# Target: T1, RBFOX1 RRM
# Experiment: EMSA; HiTS-Eq, 1 nM pool, 10 min; buffer printed only for the single-RNA assays: 10 mM Tris pH 7.5, 150 mM NaCl, 3.4 mM EDTA, 0.001% NP-40, 30 C
# Details: tags: His6 N-terminal (pET28a); label: 5' 32P
# Outline: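 Purified wild-type or mutant RbFox RRM at increasing concentrations was equilibrated with 1 nM of 5′-radiolabelled RNA carrying 7 randomized nucleotides for 10 min in 50 µL. Unbound RNA was separated by 8% native PAGE and sequenced. Relative association constants came from read-count changes of each RNA species compared with the control reaction, normalised to the cognate motif.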
row,Binder,binding signal
1,B1,0.00282 KA relative to UGCAUGU
2,B2,0.015 KA relative to UGCAUGU
3,B3,0.00474 KA relative to UGCAUGU
4,B4,0.0199 KA relative to UGCAUGU
5,B5,0.00494 KA relative to UGCAUGU
6,B6,0.0117 KA relative to UGCAUGU
7,B7,0.00863 KA relative to UGCAUGU
8,B8,0.000524 KA relative to UGCAUGU
9,B9,0.0155 KA relative to UGCAUGU
10,B10,0.0376 KA relative to UGCAUGU
11,B11,0.0178 KA relative to UGCAUGU
12,B12,0.0319 KA relative to UGCAUGU
13,B13,0.0109 KA relative to UGCAUGU
14,B14,0.0276 KA relative to UGCAUGU
15,B15,0.0328 KA relative to UGCAUGU
16,B16,0.029 KA relative to UGCAUGU
17,B17,0.0131 KA relative to UGCAUGU
18,B18,0.0197 KA relative to UGCAUGU
19,B19,0.0323 KA relative to UGCAUGU
20,B20,0.028 KA relative to UGCAUGU
